{
  "source": "PubChem BioAssay (NCI)",
  "note": "This is part of a sample that, as a whole, favours compounds with a hit. Of some 83,000 tested, about 20% had one in any assay.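 Step 1: grow cells in 96-well plates. Step 2: add test compound at a single concentration. Step 3: incubate 48 h. Step 4: record percent growth.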 Unmarked numbers belong to inactive results. Activity calls are given as the source filed them. Rule for the calls: active = growth percent below 10; inactive = the rest.",
  "data": [
    {"tested_on": "PC-3 prostate", "assay": "NCI-60 one-dose screen, 48 h (100 = growth as untreated, 0 = no growth, -100 = all killed)", "conditions": "10 µM unless noted", "values": [
      {"compound": "COc1cc(/C=C/C(=O)c2cccc(-n3cc(-c4ccccc4)[nH]c3=O)c2)cc(OC)c1OC", "growth": "7.64% (active)"},
      {"compound": "C[C@@H]1C(=O)N(C[C@H](Cc2ccccc2)NC(=O)OCc2ccccc2)[C@]1(Cc1ccccc1)C(=O)OC(C)(C)C", "growth": "27.5%"},
      {"compound": "Oc1ccccc1-c1nc2ccccn2c1NCCN1CCOCC1", "growth": "87.4%"},
      {"compound": "COc1ccc(/C(C)=C(\\c2ccc(Cl)cc2)c2ccc(OCCCN(C)C)cc2)cc1F", "growth": "59.2%"},
      {"compound": "COc1cc2ccccc2cc1C(=O)NC(=S)Nc1ccc(-c2nc3ccccc3[nH]2)cc1", "growth": "90.6%"},
      {"compound": "O=[N+]([O-])c1ccc2[nH]cc(-c3c4ccsc4cc4[nH]c5ccc([N+](=O)[O-])cc5c34)c2c1", "growth": "9.2% (active)"},
      {"compound": "CCOC(=O)c1nnn(C(Cc2ccccc2Cl)C(=O)OCC)c1C", "note": "(configuration not stated)", "growth": "94%"},
      {"compound": "Cc1nc(Nc2ccccn2)sc1C(=O)/C=C/c1ccc(Br)cc1", "growth": "56.3%"},
      {"compound": "CN(C)c1ccc(/C=C/c2c(F)cccc2F)cc1", "growth": "81.7%"},
      {"compound": "N#Cc1c(-c2ccc(C(F)(F)F)cc2)cc(N2CC(O)C2)n2c1nc1ccccc12", "growth": "39.6%"},
      {"compound": "O=C1c2ccccc2C(=O)c2cc(Cn3cc[n+](Cc4ccc5ccccc5c4)c3)ccc21", "growth": "38.8%"},
      {"compound": "O=C(CC12CC3CC(CC(C3)C1)C2)NCCOCCOCCOCCNC(=O)c1cc2c(o1)C(=O)c1ccccc1C2=O", "growth": "13.1%"},
      {"compound": "Oc1[nH]c2ccccc2c1/C=c1/cc2c(c(-c3ccc(F)cc3)n1)=Nc1ccccc1-2", "growth": "-14.8% (active)"},
      {"compound": "N#Cc1c(N)nc2c(nnn2-c2cccc(C(F)(F)F)c2)c1N", "growth": "86.8%"},
      {"compound": "CN(C)CN1CCN(c2ccc3nc(-c4ccc5nc(-c6ccc(C(F)(F)F)cc6)[nH]c5c4)[nH]c3c2)CC1", "growth": "68.4%"},
      {"compound": "COC(=O)Nc1nc2ccc(C(=O)C3CC3)cc2[nH]1", "growth": "14.7%"},
      {"compound": "CC1(C)N=C(N)N=C(N)N1c1ccc(Cl)c(Cl)c1", "growth": "38.3%"},
      {"compound": "O=C1NC(=S)S/C1=C\\N1N=C(c2ccc(Cl)cc2)CC1c1ccc(F)cc1", "note": "(configuration not stated)", "growth": "81.6%"},
      {"compound": "Cc1nc(Nc2ccc(NC(=S)Nc3ccccc3)cc2)nc2nc(Nc3ccc(S(=O)(=O)O)cc3)[nH]c(=O)c12", "growth": "99.5%"},
      {"compound": "CCOc1cc(N)ccc1C(=O)NCCCN(CC)CC", "growth": "101%"},
      {"compound": "NC(N)=N/N=C(/c1ccccc1)c1ccccc1F", "growth": "14.1%"},
      {"compound": "CC(c1ccc(-n2cccn2)cc1)c1cnc(N2CCc3ccc(C(N)=O)cc3C2)s1", "note": "(configuration not stated)", "growth": "59.1%"},
      {"compound": "CC(/C=N/NC(=O)c1cc(-c2ccco2)[nH]n1)=C\\c1ccccc1", "growth": "92.1%"}
    ]},
    {"tested_on": "SK-MEL-5 melanoma", "assay": "NCI-60 one-dose screen, 48 h (100 = growth as untreated, 0 = no growth, -100 = all killed)", "conditions": "10 µM unless noted", "values": [
      {"compound": "Fc1ccc(Nc2nc3nonc3nc2Nc2ccc(F)cc2)cc1", "growth": "-46.4% (active)"},
      {"compound": "COc1cc(C2CC(c3ccc(Nc4nc(Nc5ccc(F)cc5)nc(Nc5ccc(Cl)cc5)n4)cc3)=NN2C(C)=O)cc(OC)c1OC", "note": "(configuration not stated)", "growth": "60.1%"},
      {"compound": "c1ccc2[nH]c(SSc3nc4ncncc4[nH]3)nc2c1", "growth": "28.1%"},
      {"compound": "COc1cccc(CCC2CCCN(c3cc(C)nc(N)n3)C2)c1", "note": "(configuration not stated)", "growth": "18.2%"},
      {"compound": "COc1cc(C2C=C(c3cccc(NC(C)=O)c3)Nc3ncnn32)cc(OC)c1OC", "note": "(configuration not stated)", "growth": "21.6%"},
      {"compound": "Cc1c(C(=O)O)nnn1-c1nccs1", "growth": "99.6%"},
      {"compound": "CC(C)c1ccc(C(=O)OC(=O)c2ccc(C(C)C)cc2)cc1", "growth": "116%"},
      {"compound": "c1ccc(-c2oc3ccccc3c2-c2ccccc2)cc1", "growth": "84.3%"},
      {"compound": "C=CC(=O)Nc1cccc(C)c1Nc1cc(-c2cccnc2Cc2c(C)c(OC)cc(OC)c2C)ncn1", "growth": "57.9%"},
      {"compound": "Clc1ccc2[nH]c3c(NCCCN4CCOCC4)ncnc3c2c1", "growth": "67%"},
      {"compound": "CCCCCCCC/C=C\\CCCCCCCC(=O)Oc1cccc2cccnc12", "growth": "102%"},
      {"compound": "CCN(CC)CCCNC(=O)c1ccc(N)cc1O", "growth": "95.4%"},
      {"compound": "CC(C)n1nc(C#Cc2cccc(O)c2)c2c(N)ncnc21", "growth": "-91.8% (active)"},
      {"compound": "CSc1ccc(Cl)c(C(=O)Nc2sccc2C(N)=O)c1", "growth": "95%"},
      {"compound": "COc1ccc(NC(=O)c2cccc(-c3cc(=O)c4c(O)c(OC)c(OC)cc4o3)c2)cc1", "growth": "91.4%"},
      {"compound": "CC(C)OCCCNCC(=O)Nc1ccc(S(=O)(=O)c2ccc(NC(=O)CNCCCOC(C)C)cc2)cc1", "growth": "82.4%"},
      {"compound": "COc1cc(/C=C/C(=O)c2cccc(-n3cc(-c4ccccc4)[nH]c3=O)c2)cc(OC)c1OC", "growth": "-90.1% (active)"},
      {"compound": "C[C@@H]1C(=O)N(C[C@H](Cc2ccccc2)NC(=O)OCc2ccccc2)[C@]1(Cc1ccccc1)C(=O)OC(C)(C)C", "growth": "58.8%"},
      {"compound": "Oc1ccccc1-c1nc2ccccn2c1NCCN1CCOCC1", "growth": "98.7%"},
      {"compound": "COc1ccc(/C(C)=C(\\c2ccc(Cl)cc2)c2ccc(OCCCN(C)C)cc2)cc1F", "growth": "84.1%"},
      {"compound": "COc1cc2ccccc2cc1C(=O)NC(=S)Nc1ccc(-c2nc3ccccc3[nH]2)cc1", "growth": "42.5%"},
      {"compound": "O=[N+]([O-])c1ccc2[nH]cc(-c3c4ccsc4cc4[nH]c5ccc([N+](=O)[O-])cc5c34)c2c1", "growth": "-7.86% (active)"},
      {"compound": "CCOC(=O)c1nnn(C(Cc2ccccc2Cl)C(=O)OCC)c1C", "note": "(configuration not stated)", "growth": "101%"},
      {"compound": "Cc1nc(Nc2ccccn2)sc1C(=O)/C=C/c1ccc(Br)cc1", "growth": "84.7%"},
      {"compound": "CN(C)c1ccc(/C=C/c2c(F)cccc2F)cc1", "growth": "94.9%"},
      {"compound": "N#Cc1c(-c2ccc(C(F)(F)F)cc2)cc(N2CC(O)C2)n2c1nc1ccccc12", "growth": "67.5%"},
      {"compound": "O=C1c2ccccc2C(=O)c2cc(Cn3cc[n+](Cc4ccc5ccccc5c4)c3)ccc21", "growth": "68.3%"},
      {"compound": "O=C(CC12CC3CC(CC(C3)C1)C2)NCCOCCOCCOCCNC(=O)c1cc2c(o1)C(=O)c1ccccc1C2=O", "growth": "-98.4% (active)"},
      {"compound": "Oc1[nH]c2ccccc2c1/C=c1/cc2c(c(-c3ccc(F)cc3)n1)=Nc1ccccc1-2", "growth": "-38.9% (active)"},
      {"compound": "N#Cc1c(N)nc2c(nnn2-c2cccc(C(F)(F)F)c2)c1N", "growth": "87.9%"},
      {"compound": "CN(C)CN1CCN(c2ccc3nc(-c4ccc5nc(-c6ccc(C(F)(F)F)cc6)[nH]c5c4)[nH]c3c2)CC1", "growth": "23.6%"},
      {"compound": "COC(=O)Nc1nc2ccc(C(=O)C3CC3)cc2[nH]1", "growth": "8.13% (active)"},
      {"compound": "CC1(C)N=C(N)N=C(N)N1c1ccc(Cl)c(Cl)c1", "growth": "25.2%"},
      {"compound": "O=C1NC(=S)S/C1=C\\N1N=C(c2ccc(Cl)cc2)CC1c1ccc(F)cc1", "note": "(configuration not stated)", "growth": "77.8%"},
      {"compound": "Cc1nc(Nc2ccc(NC(=S)Nc3ccccc3)cc2)nc2nc(Nc3ccc(S(=O)(=O)O)cc3)[nH]c(=O)c12", "growth": "117%"},
      {"compound": "CCOc1cc(N)ccc1C(=O)NCCCN(CC)CC", "growth": "100%"},
      {"compound": "NC(N)=N/N=C(/c1ccccc1)c1ccccc1F", "growth": "15.8%"},
      {"compound": "CC(c1ccc(-n2cccn2)cc1)c1cnc(N2CCc3ccc(C(N)=O)cc3C2)s1", "note": "(configuration not stated)", "growth": "18.8%"},
      {"compound": "CC(/C=N/NC(=O)c1cc(-c2ccco2)[nH]n1)=C\\c1ccccc1", "growth": "98.8%"}
    ]}
  ]
}
